Reference: PubChem BioAssay (EPA / NIEHS)
Several values for one entry are separate records, joined by “and”; a condition that tells them apart may be missing. Equal entries are not always repeated. Records with an inconclusive call do not appear. Some structures have more than one record in an assay (separate samples or runs), and their calls can disagree. Activity calls are given as the source filed them. The calls were made as follows: active = hit-call score of the fitted dose curve at least 0.9, where 1 is the maximum; inconclusive = response in the unintended direction; inactive = score below 0.9.

Columns and labels:
[1] = biological target: rat Mineralocorticoid Receptor (MR), Nr3c2 (gene 25672) (UniProt P22199); experiment: NVS_NR_rMR: NovaScreen (NVS) Nuclear Receptor Binding Assay for rat Mineralocorticoid Receptor (MR) (AID 2283355)
Summary of the method: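 Cell-free radioligand binding to MR in adrenalectomized rat brain supernatant, scintillation counted 24 h after dosing. Loss of signal versus DMSO baseline marks displacement. Primary screen in duplicate at 25 uM; actives retested as concentration series.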

[2] = biological target: human Peroxisome Proliferator-activated Receptor alpha (PPARa), PPARA (gene 5465) (UniProt Q07869); experiment: NVS_NR_hPPARa: NovaScreen (NVS) Nuclear Receptor Binding Assay for human Peroxisome Proliferator-activated Receptor alpha (PPARa) (AID 2283359);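 also: activity means loss of TR-FRET signal versus DMSO baseline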
Summary of the method: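 Cell-free binding assay with extracted human protein, read by TR-FRET 1 h after chemical dosing. Loss of signal relative to DMSO baseline indicates binding. Primary screen used duplicate single concentration (25 uM); actives followed up in concentration series.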

[3] = biological target: Retinoic acid receptor alpha (Homo sapiens) (UniProt P10276); experiment: NVS_NR_hRARa_Agonist: NovaScreen (NVS) Nuclear Receptor Binding Assay for human Retinoic Acid Alpha Receptor Agonism (RAR) (AID 2283361)
Summary of the method: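 Cell-free TR-FRET binding read-out with extracted human RARα protein, read 2 h after compound addition. Gain of signal scored against DMSO baseline. Primary screen at a single 25 uM in duplicate; actives then retested in concentration series.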

[4] = biological target: human Adenosine Transporter (Adot), SLC29A1 (gene 2030) (UniProt Q99808); experiment: NVS_TR_hAdoT: NovaScreen (NVS) Transporter Assay for human Adenosine Transporter (Adot) (AID 2283368)
Summary of the method: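 U937-derived membranes, cell-free radioligand binding, filter scintillation 1 h after dosing. 25 uM duplicate screen; hits (e.g. 30% inhibition) run in concentration-response up to 50 uM; loss of signal versus DMSO.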

[5] = biological target: Peroxisome proliferator-activated receptor gamma (Homo sapiens) (UniProt P37231); experiment: NVS_NR_hPPARg: NovaScreen (NVS) Nuclear Receptor Binding Assay for human Peroxisome Proliferator-activated Receptor gamma (PPARg) (AID 2283370)
Summary of the method: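 FP read-out, 2 h post-dose, cell-free extracted receptor protein. Signal loss vs DMSO negative control = binding activity. Single-conc duplicate HTS at 25 uM; concentration-response follow-up for actives.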

[6] = tested on: rat Norepinephrine Transporter (NET), gene 83511; experiment: NVS_TR_rNET: NovaScreen (NVS) Transporter Assay for rat Norepinephrine Transporter (NET) (AID 2283373)
Summary of the method: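 Rat forebrain membranes; radioligand binding measured by filter-based scintillation counting 1 hour after dosing. Loss of specific binding versus DMSO baseline scored; primary screen in duplicate at 25 uM, actives followed up in concentration series.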

[7] = biological target: Estrogen receptor (Homo sapiens) + Estrogen receptor beta (Homo sapiens) (UniProt P03372+Q92731); experiment: OT_ER_ERaERb_1440: Odyssey Thera (OT) 24-hour HEK293T Protein-Complementation Assay for Estrogen Receptor-alpha/-beta Homodimer (AID 2283356);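 also: heteromer of ER alpha and ER beta binding domains; hits raise reporter fluorescence and both agonists and antagonists give an increase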
Summary of the method: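 Readout: mean fluorescence intensity in nucleus (agonists) or nucleus plus cytoplasm (antagonists), read by laser scanning cytometer after 24 h compound exposure of HEK293T cells carrying ERα/ERβ LBD fragment-complementation constructs; DMSO baseline.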

[8] = biological target: Estrogen receptor beta (Homo sapiens) (UniProt Q92731); experiment: OT_ER_ERbERb_0480: Odyssey Thera (OT) 8-hour HEK293T Protein-Complementation Assay for Estrogen Receptor-beta/-beta Homodimer (AID 2283357);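 also: active means signal gain over DMSO baseline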
Summary of the method: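 Readout: increase in mean fluorescence intensity (nucleus for agonists; nucleus plus cytoplasm for antagonists) relative to DMSO, from a reporter-fragment complementation of human ER-beta LBD homodimer in HEK293T cells dosed 8 hours.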

[9] = biological target: Nuclear receptor subfamily 1 group I member 2 (Homo sapiens) (UniProt O75469); experiment: NVS_NR_hPXR: NovaScreen (NVS) Nuclear Receptor Binding Assay for human Pregnane X Receptor (PXR) (AID 2283365);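 also: a drop in FRET signal versus DMSO baseline means the compound binds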
Summary of the method: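 TR-FRET signal read at 2 h in a cell-free human PXR binding format. DMSO served as negative control and baseline; activity scored as signal loss. Single-concentration duplicate screen (25 uM), then concentration-response follow-up.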

PGR (gene 5241) = PGR (gene 5241) (UniProt P06401); experiment: NVS_NR_hPR: NovaScreen (NVS) Nuclear Receptor Binding Assay for human Progestron Receptor (PR) (AID 2283360);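 also: active means loss of bound radioligand signal versus DMSO baseline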
Summary of the method: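 T47D lysate; tritiated or iodinated radioligand; scintillation count at 18 h. DMSO = negative control/baseline. Primary: 25 uM, duplicate. Secondary: concentration series for actives.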

[10] = tested on: guinea pig Dopamine Transporter (DAT), gene 100714898; experiment: NVS_TR_gDAT: NovaScreen (NVS) Transporter Assay for guinea pig Dopamine Transporter (DAT) (AID 2283369);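 also: active compounds lower bound radioligand signal relative to DMSO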
Summary of the method: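 Cell-free striatal membrane prep (guinea pig), 2 h exposure, filtration + scintillation readout of radioligand binding. Single-point 25 uM duplicate; actives rerun singleton, top conc 50 uM.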

[11] = biological target: human Dopamine Transporter (DAT), SLC6A3 (gene 6531) (UniProt Q01959); experiment: NVS_TR_hDAT: NovaScreen (NVS) Transporter Assay for human Dopamine Transporter (DAT) (AID 2283374);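 also: activity means loss of bound radioligand signal relative to DMSO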
Summary of the method: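 Cell-free radioligand binding to extracted human DAT protein, read 1 h after dosing by filter-based scintillation counting. Loss of specific binding scored against DMSO baseline; primary screen in duplicate at 25 uM, actives then run in concentration series.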

[12] = biological target: Glucocorticoid receptor (Homo sapiens) (UniProt P04150); experiment: NVS_NR_hGR: NovaScreen (NVS) Nuclear Receptor Binding Assay for human Glucocorticoid Receptor (GR) (AID 2283363);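 as to AC50: activity is loss of specific radioligand binding signal relative to DMSO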
Summary of the method: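 Cell-free radioligand binding with extracted receptor protein, read by filter-based scintillation counting 16 hours after dosing. Loss of specific signal versus DMSO baseline was scored. Primary screen ran in duplicate at 25 uM; actives were followed up in concentration series.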

[13] = biological target: human Thyroid Receptor Alpha (TRa), THRA (gene 7067) (UniProt P10827); experiment: NVS_NR_hTRa_Antagonist: NovaScreen (NVS) Nuclear Receptor Binding Assay for human Thyroid Receptor Alpha Antagonism (TRa) (AID 2283362);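 also: activity is loss of signal relative to DMSO baseline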
Summary of the method: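 AlphaLISA chemiluminescent immunoassay readout, taken 1 h post-dosing in a cell-free system with extracted protein. Activity was scored as signal loss against DMSO negative control, from duplicate single-concentration (25 uM) testing followed by concentration-response follow-up.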

[14] = biological target: guinea pig Sigma Receptor, Non-selective Binding, SIGMAR1 (gene 100135589) (UniProt Q60492); experiment: NVS_OR_gSIGMA_NonSelective: NovaScreen (NVS) Nuclear Receptor Binding Assay for guinea pig Sigma Receptor, Non-selective Binding (AID 2283367)
Summary of the method: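 Guinea pig brain membranes, cell-free radioligand binding; read 1 h after dosing by filter-based scintillation counting. Loss of signal vs DMSO baseline taken as displacement. Primary screen single concentration 25 uM in duplicate; actives retested in concentration series.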

[15] = biological target: human Serotonin Transporter (SERT), SLC6A4 (gene 6532) (UniProt P31645); experiment: NVS_TR_hSERT: NovaScreen (NVS) Transporter Assay for human Serotonin Transporter (SERT) (AID 2283372)
Summary of the method: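 Radioligand binding to native SERT in human platelet membranes, read by filter-based scintillation counting 1 h after dosing. Primary screen in duplicate at 25 uM; actives followed up in concentration series; loss of signal versus DMSO baseline.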

[16] = biological target: Retinoic acid receptor alpha (Homo sapiens) (UniProt P10276); experiment: NVS_NR_hRAR_Antagonist: NovaScreen (NVS) Nuclear Receptor Binding Assay for human Retinoic Acid Alpha Receptor Antagonism (RAR) (AID 2283358)
Summary of the method: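 Cell-free TR-FRET binding assay on extracted receptor protein, run in antagonist mode; signal read 2 hours after chemical dosing. Loss of signal was fitted relative to DMSO baseline. Screened at 25 uM in duplicate, actives followed up in concentration series.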

[17] = biological target: rat Androgen Receptor (AR), Ar (gene 24208) (UniProt P15207); experiment: NVS_NR_rAR: NovaScreen (NVS) Nuclear Receptor Binding Assay for rat Androgen Receptor (AR) (AID 2283366)
Summary of the method: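 Cell-free radioligand binding on extracts of prostate from testosterone-pretreated rats, read by filter-based scintillation counting 18 h after dosing. Loss of bound signal fitted positively versus DMSO; primary screen in duplicate at 25 uM, actives followed up in concentration series.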

human Peroxisome Proliferator-activated Receptor alpha (PPARa), PPARA (gene 5465), sequence (Q07869 whole entry, looked up): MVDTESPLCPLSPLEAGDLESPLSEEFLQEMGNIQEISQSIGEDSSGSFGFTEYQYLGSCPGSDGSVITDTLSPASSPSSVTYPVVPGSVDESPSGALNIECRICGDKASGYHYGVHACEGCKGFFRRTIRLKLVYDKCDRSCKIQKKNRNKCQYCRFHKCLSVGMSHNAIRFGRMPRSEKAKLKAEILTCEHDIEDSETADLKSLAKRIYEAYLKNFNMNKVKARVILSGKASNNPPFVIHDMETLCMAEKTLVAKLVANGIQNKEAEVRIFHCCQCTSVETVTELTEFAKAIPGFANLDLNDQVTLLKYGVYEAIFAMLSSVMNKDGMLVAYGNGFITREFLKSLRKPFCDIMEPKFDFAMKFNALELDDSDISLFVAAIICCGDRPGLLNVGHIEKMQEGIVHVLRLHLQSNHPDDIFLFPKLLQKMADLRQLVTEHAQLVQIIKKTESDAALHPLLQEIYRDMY
rat Androgen Receptor (AR), Ar (gene 24208), sequence (P15207 whole entry, looked up): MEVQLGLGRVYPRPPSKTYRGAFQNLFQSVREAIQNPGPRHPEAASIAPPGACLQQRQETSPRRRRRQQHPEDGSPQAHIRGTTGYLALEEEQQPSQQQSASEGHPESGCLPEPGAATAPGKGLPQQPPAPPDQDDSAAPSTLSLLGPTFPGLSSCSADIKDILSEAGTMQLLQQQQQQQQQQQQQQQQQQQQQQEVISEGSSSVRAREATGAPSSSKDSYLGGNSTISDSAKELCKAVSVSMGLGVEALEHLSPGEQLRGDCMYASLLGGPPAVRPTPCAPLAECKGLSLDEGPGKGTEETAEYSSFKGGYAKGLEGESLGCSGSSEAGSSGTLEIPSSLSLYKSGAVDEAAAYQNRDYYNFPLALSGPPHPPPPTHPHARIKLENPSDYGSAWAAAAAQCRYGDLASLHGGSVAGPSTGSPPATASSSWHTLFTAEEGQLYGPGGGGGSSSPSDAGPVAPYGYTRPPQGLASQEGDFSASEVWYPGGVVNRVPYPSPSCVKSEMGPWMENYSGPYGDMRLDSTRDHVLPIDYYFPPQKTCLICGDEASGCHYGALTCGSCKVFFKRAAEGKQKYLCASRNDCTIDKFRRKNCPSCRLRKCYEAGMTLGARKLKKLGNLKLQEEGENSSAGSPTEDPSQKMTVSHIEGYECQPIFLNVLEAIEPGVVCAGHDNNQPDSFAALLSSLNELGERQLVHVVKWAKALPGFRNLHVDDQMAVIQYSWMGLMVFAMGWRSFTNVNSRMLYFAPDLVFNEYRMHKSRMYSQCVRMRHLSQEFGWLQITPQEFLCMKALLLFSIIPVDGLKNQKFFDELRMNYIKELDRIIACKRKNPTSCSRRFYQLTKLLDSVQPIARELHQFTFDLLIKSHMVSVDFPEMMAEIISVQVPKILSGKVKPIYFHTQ
Peroxisome proliferator-activated receptor gamma (Homo sapiens), sequence (P37231 whole entry, looked up): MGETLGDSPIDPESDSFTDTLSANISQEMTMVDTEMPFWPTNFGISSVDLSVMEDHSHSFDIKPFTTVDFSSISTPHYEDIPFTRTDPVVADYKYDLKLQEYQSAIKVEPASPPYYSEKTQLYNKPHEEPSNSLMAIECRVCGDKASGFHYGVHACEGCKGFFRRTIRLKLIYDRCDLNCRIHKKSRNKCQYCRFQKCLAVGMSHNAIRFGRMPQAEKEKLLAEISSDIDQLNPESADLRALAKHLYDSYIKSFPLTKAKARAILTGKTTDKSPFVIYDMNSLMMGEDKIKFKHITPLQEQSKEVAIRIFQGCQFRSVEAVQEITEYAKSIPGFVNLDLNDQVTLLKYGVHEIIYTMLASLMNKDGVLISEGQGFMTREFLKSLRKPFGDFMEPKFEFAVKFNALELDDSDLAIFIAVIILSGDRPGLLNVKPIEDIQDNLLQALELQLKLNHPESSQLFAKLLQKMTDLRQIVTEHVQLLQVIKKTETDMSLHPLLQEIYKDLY
PGR (gene 5241), sequence (P06401 whole entry, looked up): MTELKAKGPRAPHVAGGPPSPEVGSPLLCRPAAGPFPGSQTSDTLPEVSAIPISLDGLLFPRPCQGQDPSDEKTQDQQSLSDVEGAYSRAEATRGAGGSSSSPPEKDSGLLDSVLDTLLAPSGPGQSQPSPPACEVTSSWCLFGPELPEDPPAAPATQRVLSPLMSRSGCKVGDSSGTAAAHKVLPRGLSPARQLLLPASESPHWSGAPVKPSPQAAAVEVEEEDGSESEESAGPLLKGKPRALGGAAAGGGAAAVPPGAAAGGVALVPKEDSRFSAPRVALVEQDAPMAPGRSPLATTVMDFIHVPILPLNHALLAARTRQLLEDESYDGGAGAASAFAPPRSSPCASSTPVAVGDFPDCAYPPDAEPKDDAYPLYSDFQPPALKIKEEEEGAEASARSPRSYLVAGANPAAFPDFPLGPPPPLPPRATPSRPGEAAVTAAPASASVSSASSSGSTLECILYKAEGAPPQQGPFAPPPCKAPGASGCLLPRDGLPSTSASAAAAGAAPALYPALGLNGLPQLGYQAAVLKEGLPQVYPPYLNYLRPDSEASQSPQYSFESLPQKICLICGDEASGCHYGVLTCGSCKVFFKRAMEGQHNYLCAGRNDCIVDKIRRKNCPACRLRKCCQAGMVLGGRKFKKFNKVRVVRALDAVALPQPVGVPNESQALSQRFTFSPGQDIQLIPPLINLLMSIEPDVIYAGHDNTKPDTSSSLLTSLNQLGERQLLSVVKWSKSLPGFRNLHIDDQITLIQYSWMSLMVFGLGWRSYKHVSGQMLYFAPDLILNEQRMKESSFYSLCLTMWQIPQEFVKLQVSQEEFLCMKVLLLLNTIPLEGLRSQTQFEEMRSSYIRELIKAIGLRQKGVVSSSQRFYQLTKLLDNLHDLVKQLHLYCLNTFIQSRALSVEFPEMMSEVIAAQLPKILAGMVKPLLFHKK
Nuclear receptor subfamily 1 group I member 2 (Homo sapiens), sequence (O75469 whole entry, looked up): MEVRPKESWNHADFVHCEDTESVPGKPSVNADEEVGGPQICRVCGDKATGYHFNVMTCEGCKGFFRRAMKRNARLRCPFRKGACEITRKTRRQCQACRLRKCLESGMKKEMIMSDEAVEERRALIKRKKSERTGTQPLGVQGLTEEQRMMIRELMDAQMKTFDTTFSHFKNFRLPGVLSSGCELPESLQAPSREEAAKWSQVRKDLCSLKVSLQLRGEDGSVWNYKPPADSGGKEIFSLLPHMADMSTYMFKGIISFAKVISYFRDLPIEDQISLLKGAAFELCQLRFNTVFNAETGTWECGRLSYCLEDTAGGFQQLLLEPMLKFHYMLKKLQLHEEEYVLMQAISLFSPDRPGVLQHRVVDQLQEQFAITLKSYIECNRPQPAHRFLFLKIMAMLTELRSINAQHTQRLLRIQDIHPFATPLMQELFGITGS
human Thyroid Receptor Alpha (TRa), THRA (gene 7067), sequence (P10827 whole entry, looked up): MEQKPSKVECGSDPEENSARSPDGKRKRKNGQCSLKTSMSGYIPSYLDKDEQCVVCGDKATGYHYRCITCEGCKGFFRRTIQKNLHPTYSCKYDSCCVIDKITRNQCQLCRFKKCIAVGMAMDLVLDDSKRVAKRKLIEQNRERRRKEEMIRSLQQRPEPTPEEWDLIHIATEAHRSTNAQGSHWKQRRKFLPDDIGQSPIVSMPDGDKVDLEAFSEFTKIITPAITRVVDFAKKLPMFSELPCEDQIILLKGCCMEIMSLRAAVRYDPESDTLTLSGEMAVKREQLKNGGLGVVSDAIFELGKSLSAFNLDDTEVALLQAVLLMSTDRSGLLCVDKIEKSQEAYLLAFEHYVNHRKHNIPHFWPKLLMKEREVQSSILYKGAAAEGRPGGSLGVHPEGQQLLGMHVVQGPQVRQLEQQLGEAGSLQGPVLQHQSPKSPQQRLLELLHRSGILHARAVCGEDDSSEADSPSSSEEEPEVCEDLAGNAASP
Glucocorticoid receptor (Homo sapiens), sequence (P04150 whole entry, looked up): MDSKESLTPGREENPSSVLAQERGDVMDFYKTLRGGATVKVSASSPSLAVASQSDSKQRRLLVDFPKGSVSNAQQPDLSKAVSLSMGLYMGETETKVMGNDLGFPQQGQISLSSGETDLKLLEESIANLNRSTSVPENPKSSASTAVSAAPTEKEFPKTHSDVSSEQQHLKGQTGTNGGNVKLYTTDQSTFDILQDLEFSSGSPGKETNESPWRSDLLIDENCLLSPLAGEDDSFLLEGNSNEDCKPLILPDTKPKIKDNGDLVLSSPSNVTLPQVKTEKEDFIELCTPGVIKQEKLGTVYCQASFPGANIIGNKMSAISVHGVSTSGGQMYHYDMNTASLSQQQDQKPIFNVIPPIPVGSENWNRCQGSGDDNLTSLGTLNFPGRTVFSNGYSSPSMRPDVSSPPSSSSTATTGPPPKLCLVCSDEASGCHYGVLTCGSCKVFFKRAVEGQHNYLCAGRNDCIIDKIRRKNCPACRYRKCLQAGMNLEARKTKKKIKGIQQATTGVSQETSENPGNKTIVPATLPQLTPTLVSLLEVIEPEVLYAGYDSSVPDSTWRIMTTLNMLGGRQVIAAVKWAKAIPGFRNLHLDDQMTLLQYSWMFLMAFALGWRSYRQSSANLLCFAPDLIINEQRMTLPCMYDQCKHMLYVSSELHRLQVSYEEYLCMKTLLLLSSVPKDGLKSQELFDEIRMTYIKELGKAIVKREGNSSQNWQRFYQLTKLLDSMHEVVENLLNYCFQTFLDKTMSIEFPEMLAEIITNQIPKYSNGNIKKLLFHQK
Estrogen receptor beta (Homo sapiens), sequence (Q92731 whole entry, looked up, the tested form may be a part): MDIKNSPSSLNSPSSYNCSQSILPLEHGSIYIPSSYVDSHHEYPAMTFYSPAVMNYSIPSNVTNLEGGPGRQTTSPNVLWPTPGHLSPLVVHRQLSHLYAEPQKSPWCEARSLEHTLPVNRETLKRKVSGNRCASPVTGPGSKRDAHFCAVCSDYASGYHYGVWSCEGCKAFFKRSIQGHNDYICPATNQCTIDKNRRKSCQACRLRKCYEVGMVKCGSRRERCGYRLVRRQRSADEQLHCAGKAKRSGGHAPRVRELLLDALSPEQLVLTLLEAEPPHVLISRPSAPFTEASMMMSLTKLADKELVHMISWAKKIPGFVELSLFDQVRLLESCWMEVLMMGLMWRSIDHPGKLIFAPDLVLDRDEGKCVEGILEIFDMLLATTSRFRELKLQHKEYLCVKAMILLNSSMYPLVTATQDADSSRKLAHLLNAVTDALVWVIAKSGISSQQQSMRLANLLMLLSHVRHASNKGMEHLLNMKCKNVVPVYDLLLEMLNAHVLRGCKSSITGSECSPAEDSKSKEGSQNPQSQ

COc1cc(-c2ccc(N)c(OC)c2)ccc1N
outcome [1]: inactive
AC50 [2]: 14.1 µM (active)
outcome [2]: inactive
outcome [3]: inactive
AC50 [4]: 14.2 µM (active)
outcome [5]: inactive
outcome [6]: inactive

C=CC#N
outcome [7]: inactive
outcome [8]: inactive
outcome [9]: inactive
outcome [5]: inactive

CCCCCCCCc1ccc(O)cc1
AC50 [8]: 12.2 µM (active)
outcome [2]: inactive
outcome [5]: inactive

CC1(C)Cc2cccc(O)c2O1
outcome [7]: inactive
outcome [8]: inactive
outcome [9]: inactive

C=C(C)C#N
outcome [7]: inactive
outcome [8]: inactive

Oc1ccc(-c2ccccc2)cc1
AC50 [8]: 12.7 µM (active)
outcome [2]: inactive
AC50 (PGR (gene 5241)): 43.2 µM (active)
AC50 [10]: 11.9 µM (active)
AC50 [11]: 10.7 µM (active)

CNC(=O)O/N=C/C(C)(C)S(C)=O (configuration not stated)
outcome [7]: inactive
outcome [8]: inactive
outcome [5]: inactive

O=C(O)C(F)(F)C(F)(F)C(F)(F)C(F)(F)C(F)(F)C(F)(F)F
outcome [8]: inactive
outcome [2]: inactive
outcome [5]: inactive

CC(C)C1CCC(Cc2ccc(Cl)cc2)C1(O)Cn1cncn1 (configuration not stated)
AC50 [7]: 11.7 µM (active)
outcome [8]: inactive
AC50 [12]: 5.7 µM (active)
AC50 [9]: 15.5 µM (active)
outcome [5]: inactive

CC(C)(c1ccccc1)c1ccc(O)c(C(C)(C)c2ccccc2)c1
AC50 [7]: 12 µM (active)
AC50 [8]: 2.61 µM (active)
outcome [2]: inactive
outcome [13]: inactive
outcome [9]: inactive
outcome [11]: inactive

CCC(C)(C)c1ccc(O)c(C(C)(C)CC)c1
outcome [7]: inactive
outcome [8]: inactive
outcome [5]: inactive

Cn1sc(Cl)cc1=O
outcome [7]: inactive
outcome [8]: inactive
outcome [12]: inactive
outcome [11]: inactive

COc1cc(OC)nc(NC(=O)NS(=O)(=O)c2ncccc2C(=O)N(C)C)n1
outcome [7]: inactive
outcome [8]: inactive
outcome [9]: inactive

CCOP(=S)(OCC)SCSP(=S)(OCC)OCC
AC50 [7]: 9.13 µM (active)
AC50 [8]: 14.7 µM (active)
outcome [9]: inactive
AC50 [11]: 25 µM (active)

N#CN=C(N)N
outcome [7]: inactive
outcome [8]: inactive

OCc1ccco1
outcome [7]: inactive
outcome [8]: inactive
outcome [9]: inactive

C[C@]12CCC(=O)C[C@@H]1CC[C@@H]1[C@@H]2CC[C@]2(C)[C@@H](O)CC[C@@H]12
AC50 [8]: 6.23 µM (active) and 10.7 µM (active) and 5.44 µM (active)
outcome [8]: inactive
AC50 (PGR (gene 5241)): 0.366 µM (active)
outcome [9]: inactive
AC50 [14]: 5.71 µM (active)

NNC(=S)NN
outcome [7]: inactive
outcome [8]: inactive
AC50 [13]: 25.4 µM (active)
outcome [9]: inactive

Oc1cccc2cccnc12
outcome [8]: inactive
AC50 [13]: 5.52 µM (active)
outcome [9]: inactive

O=S(=O)(c1ccc(Cl)cc1)c1ccc(Cl)cc1
outcome [7]: inactive
outcome [8]: inactive

[O-][Cl+2]([O-])O
outcome [7]: inactive
outcome [9]: inactive

CC(C#N)CCC#N (configuration not stated)
outcome [7]: inactive
outcome [8]: inactive
outcome [9]: inactive

C=C(C)C(=O)[O][Sn]([CH2]CCC)([CH2]CCC)[CH2]CCC
outcome [7]: inactive
outcome [8]: inactive
outcome [2]: inactive
AC50 (PGR (gene 5241)): 3.42 µM (active)
AC50 [12]: 1.15 µM (active)
outcome [9]: inactive
AC50 [4]: 36.7 µM (active)
AC50 [10]: 19.9 µM (active)
AC50 [5]: 1.62 µM (active)
AC50 [15]: 8.9 µM (active)
AC50 [6]: 25 µM (active)
AC50 [11]: 2.82 µM (active)

Fc1ccc(C2(Cn3cncn3)OC2c2ccccc2Cl)cc1 (configuration not stated)
AC50 [7]: 27.3 µM (active)
AC50 [8]: 14.9 µM (active)
outcome [9]: inactive

Clc1ccc(COC(Cn2ccnc2)c2ccc(Cl)cc2Cl)cc1 (configuration not stated)
AC50 [7]: 11.8 µM (active)
outcome [8]: inactive
AC50 [16]: 16.2 µM (active)
AC50 [2]: 39.8 µM (active)
outcome [13]: inactive
AC50 [12]: 2.3 µM (active)
AC50 [9]: 9.83 µM (active)
AC50 [17]: 6.9 µM (active)

Clc1ccc(C2(Cn3cncn3)CC(Br)CO2)c(Cl)c1 (configuration not stated)
AC50 [7]: 56.4 µM (active)
outcome [8]: inactive
outcome [13]: inactive
AC50 [12]: 6.23 µM (active)
AC50 [9]: 19.8 µM (active)
outcome [5]: inactive

COC(=O)c1sccc1S(=O)(=O)NC(=O)Nc1nc(C)nc(OC)n1
outcome [7]: inactive
outcome [8]: inactive
outcome [5]: inactive

BrCCBr
outcome [7]: inactive
outcome [8]: inactive

Cc1ccc(N)cc1Cl
AC50 [7]: 15.3 µM (active)
outcome [8]: inactive

CCCCCCCCSC(=O)Oc1cc(Cl)nnc1-c1ccccc1
outcome [2]: inactive

CC(=O)C=C(C)C
outcome [2]: inactive

CC(C)(OO)c1ccccc1
outcome [12]: inactive

N#CCCO
outcome [17]: inactive

CCN(CC)C(=O)Cl
outcome [17]: inactive

Nc1ccc(Cl)cc1C(=O)c1ccccc1
AC50 [10]: 6.19 µM (active)

Nc1ccc(-c2ccc(N)c(Cl)c2)cc1Cl
AC50 [10]: 3.73 µM (active)
